Assay results as given in PubChem BioAssay (Tox21).
Results filed as inconclusive are left out. A number with no mark means an inactive call. Active and inactive are the calls of the source. The call rests on the fitted dose curve; in most records, active means well fitted cell-killing curve with a large enough effect in the repeat runs; inconclusive means weak or mixed curves, or effect the other way; inactive means flat fitted curve, though single readings scatter.

Assay: cAMP Responsive Elements (CRE) small molecule antagonists, cell-based qHTS assay: qHTS cell viability counter screen (AID 2060913); further: nearly all actives have a fitted effect of over 40% in size
Conditions: CRE-bla HEK293T viability, CellTiter-Glo luminescence, 5 h; series mostly up to 92.4 µM; viability change, negative = cytotoxic: at the top concentration
From the text: U.S. Tox21 Program National Center for Advancing Translational Sciences [NCATS] Division of Preclinical Innovation [DPI] U.S. Environmental Protection Agency [EPA] National Institutes of Environmental Health Sciences [NIEHS] National Toxicology Program [NTP] U.S. Food and Drug Administration [FDA] Tox21 Assay Overview: CREB (cyclic-AMP Responsive Element Binding Protein) is a cellular transcription factor. It binds to certain DNA sequences called cAMP Responsive Elements (CRE) and regulates the transcription of the genes. […] This cell line can be used to find agonists/antagonists of the cyclic AMP signaling pathway. The activation of the report gene under culture conditions can be detected by fluorescence intensity. This cell line has been used to screen the Tox21 10K compound library to identify agonists that induce oxidative stress. The cytotoxicity of the Tox21 compound library against the CRE-bla cell line was tested in parallel by measuring the cell viability using CellTiter-Glo assay (Promega, Madison, WI) in the same wells.
Tox21 Assay Protocol Summary: CRE-bla Hek 293T cells were suspended in assay medium (DMEM containing 10% dialyzed FBS, 0.1 mM NEAA, 1 mM sodium pyruvate and 25 mM HEPES) and dispensed at 2,000 cells/4 uL /well into 1536-well black wall/clear bottom plates using a Multidrop Combi (ThermoFisher Scientific, Waltham, MA) dispenser. After the assay plates were incubated at 37 C/5% CO2 for 18 hrs, 23 nL of compounds dissolved in DMSO, positive controls or DMSO only was transferred to the assay plate by a pintool workstation (Kalypsys, San Diego, CA), followed by addition of 1 uL of 1.25uM NKH477 (0.25 uM as final concentration) in assay medium using a Flying Reagent Dispenser (Aurora Discovery, San Diego, CA). The plates were incubated at 37 C and 5% CO2 for 3 hrs. Then 1 uL of LiveBLAzer B/G FRET substrate (Invitrogen, Carlsbad, CA) was added to each well using Bioraptr Flying Reagent Dispenser (FRD, Aurora Discovery, San Diego, CA). The plates were incubated at room temperature for 2 h, then fluorescence intensities were measured using an Envision plate reader (PerkinElmer, Shelton, CT) at Excitation 405nm, Emission 460nm and 530nm. The % activity was determined from the ratio of 460nm/530nm. For cell viability readout that measures cytotoxicity, 4 uL /well of CellTiter-Glo reagent was added into the assay plates using Bioraptr FRD. After 30 min incubation at room temperature, the luminescence intensity in the assay plates was measured using a ViewLux (PerkinElmer, Shelton, CT) plate reader.
On the % scale 0 is the no-effect control and ±100 the full control effect; potency means the concentration at half of the fitted maximal effect.

Structure (SMILES) | viability change, negative = cytotoxic | Potency
CC(=O)c1c(C)c([N+](=O)[O-])c(C(C)(C)C)c([N+](=O)[O-])c1C | -7.78% | –
c1ccc2[nH]c(-c3cscn3)nc2c1 | – | inactive
Cc1ccc(C(=O)C(C)CN2CCCCC2)cc1 (stereo not given) | 1.01% [at 42.5 µM] | –
O=C(O)c1cccc(O)c1 | -3.31% | –
CC(C)Oc1ccc2c(=O)c(-c3ccccc3)coc2c1 | – | inactive
CCC(C)(C)C1CCC(=O)CC1 | 1.73% | –
Cc1cccc(C(C)(C)C)c1O | -1.32% | –
CCCN(CCC)CCc1cccc2c1CC(=O)N2 | -2.69% [at 42.5 µM] | –
CCCCC(CC)CO (stereo not given) | – | inactive
CC(=O)Nc1ccc(N)cc1 | 15.4% | –
CC(C)(C)c1n[nH]c(=S)n(N)c1=O | 2.23% | –
C=CCOc1c(Br)cc(Br)cc1Br | -6.59% | –
CCCCOC(=O)C(C)O (stereo not given) | 1.87% | –
C=COCCCCO | 7.02% | –
C=CC(=O)NCOCC(C)C | 1.08% | –
Cc1cc(O)c2c(c1)C(=O)c1cc(O)cc(O)c1C2=O | – | inactive
OCc1cccnc1 | – | inactive
COC[C@H](c1ccc(C(F)(F)F)cc1)N1CCN(C2(C)CCN(C(=O)c3c(C)ncnc3C)CC2)C[C@H]1C | -0.315% [at 42.5 µM] | –
CC(C)=CCC1C(=O)N(c2ccccc2)N(c2ccccc2)C1=O | 11.3% [at 42.5 µM] | –
OCC(O)CO | – | inactive

Structure (SMILES) | viability change, negative = cytotoxic | Potency
C=CN1CCCCCC1=O | 2.52% | –
Nc1ccc(-c2ccc(F)cc2)cc1 | 8.93% | –
CC(=O)Oc1ccc(C(=C2CCCCC2)c2ccc(OC(C)=O)cc2)cc1 | 0% [at 42.5 µM] | –
CCCCCCCCCCC | 0.0113% | –
C[C@@H]1[C@H](O)[C@@H](C)/C=C/C=C\C=C\C=C\C=C\C=C\C=C\[C@H](O[C@@H]2O[C@H](C)[C@@H](O)[C@H](N)[C@@H]2O)C[C@@H]2O[C@](O)(C[C@@H](O)C[C@@H](O)[C@H](O)CC[C@@H](O)C[C@@H](O)CC(=O)O[C@H]1C)C[C@H](O)[C@H]2C(=O)O (stereo in doubt) | -8% | –
CC(C)OC(=O)C(C(=O)OC(C)C)=C1SC=CS1 | -4.94% [at 42.5 µM] | –
Nc1ccc(C(=O)NCC(=O)O)cc1 | -0.157% [at 42.5 µM] | –
Nc1ccc(N)c2ccccc12 | -20.2% | –
C1CCC(SSC2CCCCC2)CC1 | 0.855% | –
C[Si](C)O[Si](C)(C)O[Si](C)(C)O[Si](C)C | -0.106% | –
O=C1C=CC(=O)N1c1ccc(Cc2ccc(N3C(=O)C=CC3=O)cc2)cc1 | – | 54.5 µM (active)
O=C(O)c1ccccc1 | – | inactive
OC[C@]1(O)OC[C@@H](O)[C@H](O)[C@@H]1O | – | inactive
C=C[Si](C)(C)Cl | -0.015% [at 8.39 µM] | –
CCCCCCCCC(C)=O | 16.3% | –
CN(C)Cc1ccccc1O | -3.77% | –
O[C@@H]1CO[C@H]2[C@@H]1OC[C@@H]2O | 6.85% [at 42.5 µM] | –
O=C(O)c1ccc(C(=O)O)c(C(=O)O)c1 | – | inactive
CCCCCCCCCCCCCCCC(=O)OC[C@H](O)[C@H]1OC(=O)C(O)=C1O | 2.27% | –
Cc1cc2c(s1)Nc1ccccc1N=C2N1CCN(C)CC1 | -1.55% [at 42.5 µM] | –
